Measurements taken from PMC11062922 (Nature Chemical Biology, 2023).
Where two headings read alike, the source gives them in different places.

Columns and labels:
Design in all cases: species or system human, MV4-11 + K-562 + COLO205 + SK-N-BE2 + OVCAR-8
[1] = test system: ACVR1; settings: read-out: apparent Kd, n = 1
[2] = test system: CDK16; settings: read-out: apparent Kd; compound concentrations:100 nM and 1000 nM (sheet 'Samples'); n = 1
[3] = test system: CDK17; settings: read-out: apparent Kd; compound concentrations:100 nM and 1000 nM (sheet 'Samples'); n = 1
[4] = test system: CDK6; settings: read-out: apparent Kd; compound concentrations:100 nM and 1000 nM (sheet 'Samples'); n = 1
[5] = test system: CDK9; settings: read-out: apparent Kd; compound concentrations:100 nM and 1000 nM (sheet 'Samples'); n = 1
[6] = test system: EIF2AK1; settings: read-out: apparent Kd; compound concentrations:100 nM and 1000 nM (sheet 'Samples'); n = 1
[7] = test system: GSK3A; settings: read-out: apparent Kd, n = 1
[8] = test system: GSK3B; settings: read-out: apparent Kd, n = 1
[9] = test system: ICK; settings: read-out: apparent Kd; compound concentrations:100 nM and 1000 nM (sheet 'Samples'); n = 1
[10] = test system: MAPK7; settings: read-out: apparent Kd; compound concentrations:100 nM and 1000 nM (sheet 'Samples'); n = 1
[11] = test system: PDGFRB; settings: read-out: apparent Kd; compound concentrations:100 nM and 1000 nM (sheet 'Samples'); n = 1
[12] = test system: PIM2; settings: read-out: apparent Kd; compound concentrations:100 nM and 1000 nM (sheet 'Samples'); n = 1
[13] = test system: TAOK2; settings: read-out: apparent Kd; compound concentrations:100 nM and 1000 nM (sheet 'Samples'); n = 1
[14] = test system: BCR; settings: read-out: apparent Kd; compound concentrations: 100 nM and 1000 nM (sheet 'Samples'), CATDS: 0.114797180795753; n = 1
[15] = test system: CDKL5; settings: read-out: apparent Kd; compound concentrations: 100 nM and 1000 nM (sheet 'Samples'), CATDS: 0.10101184649506401; n = 1
[16] = test system: CSNK2A1;CSNK2A3; settings: read-out: apparent Kd; compound concentrations: 100 nM and 1000 nM (sheet 'Samples'), CATDS: 0.137145274912611; n = 1
[17] = test system: CSNK2A2; settings: read-out: apparent Kd; compound concentrations: 100 nM and 1000 nM (sheet 'Samples'), CATDS: 0.22568308322630501; n = 1
[18] = test system: ACVR1B; settings: read-out: apparent Kd; compound concentrations:100 nM and 1000 nM (sheet 'Samples'); n = 1
[19] = test system: DDR1; settings: read-out: apparent Kd; compound concentrations:100 nM and 1000 nM (sheet 'Samples'); n = 1
[20] = test system: DDX3X;DDX3Y; settings: read-out: apparent Kd; compound concentrations:100 nM and 1000 nM (sheet 'Samples'); n = 1
[21] = test system: MAPK10; settings: read-out: apparent Kd; compound concentrations:100 nM and 1000 nM (sheet 'Samples'); n = 1
[22] = test system: MAPK14; settings: read-out: apparent Kd; compound concentrations:100 nM and 1000 nM (sheet 'Samples'); n = 1
[23] = test system: MAPK9; settings: read-out: apparent Kd; compound concentrations:100 nM and 1000 nM (sheet 'Samples'); n = 1
[24] = test system: MAPKAPK2; settings: read-out: apparent Kd; compound concentrations:100 nM and 1000 nM (sheet 'Samples'); n = 1
[25] = test system: NLK; settings: read-out: apparent Kd; compound concentrations:100 nM and 1000 nM (sheet 'Samples'); n = 1
[26] = test system: PRKD2; settings: read-out: apparent Kd; compound concentrations:100 nM and 1000 nM (sheet 'Samples'); n = 1
[27] = test system: PRKD3; settings: read-out: apparent Kd; compound concentrations:100 nM and 1000 nM (sheet 'Samples'); n = 1
[28] = test system: T1, DJA1; settings: read-out: apparent Kd; compound concentrations:100 nM and 1000 nM (sheet 'Samples'); n = 1
T1 construct: gene DNAJA1

[29] = test system: FYN; settings: read-out: apparent Kd; compound concentrations:100 nM and 1000 nM (sheet 'Samples'); n = 1
[30] = test system: PIK3CA; settings: read-out: apparent Kd; compound concentrations:100 nM and 1000 nM (sheet 'Samples'); n = 1
[31] = test system: PIK3CD; settings: read-out: apparent Kd; compound concentrations:100 nM and 1000 nM (sheet 'Samples'); n = 1
[32] = test system: STK16; settings: read-out: apparent Kd; compound concentrations:100 nM and 1000 nM (sheet 'Samples'); n = 1
[33] = compound concentrations:100 nM and 1000 nM (sheet 'Samples')

Structure (SMILES): CCN1CCN(CCCC(=O)Nc2n[nH]c3nc(-c4ccc(O)cc4)c(Br)cc23)CC1 [SB-731579]
- potency estimated from few doses [1, 33]: 914 nM
- potency estimated from few doses [2]: 1220 nM
- potency estimated from few doses [3]: 986 nM
- potency estimated from few doses [4]: 1070 nM
- potency estimated from few doses [5]: 1180 nM
- potency estimated from few doses [6]: 201 nM
- potency estimated from few doses [7, 33]: 4.8 nM
- potency estimated from few doses [8, 33]: 20.1 nM
- potency estimated from few doses [9]: 1420 nM
- potency estimated from few doses [10]: 1360 nM
- potency estimated from few doses [11]: 145 nM
- potency estimated from few doses [12]: 557 nM
- potency estimated from few doses [13]: 1350 nM

Structure (SMILES): COc1cccc(-n2ncc3c(N/N=C/c4ccc(S(C)(=O)=O)cc4)ncnc32)c1 [GW811168X]
- potency estimated from few doses ([1]; compound concentrations: 100 nM and 1000 nM (sheet 'Samples'), CATDS: 0.17536774799610499): 555 nM
- potency estimated from few doses [14]: 1420 nM
- potency estimated from few doses [15]: 2130 nM
- potency estimated from few doses [16]: 907 nM
- potency estimated from few doses [17]: 365 nM
- potency estimated from few doses ([7]; compound concentrations: 100 nM and 1000 nM (sheet 'Samples'), CATDS: 0.157775642803201): 677 nM
- potency estimated from few doses ([8]; compound concentrations: 100 nM and 1000 nM (sheet 'Samples'), CATDS: 0.15091586406642499): 740 nM

Structure (SMILES): CNc1ncc2cc(Oc3ccc(F)cc3F)c(=O)n(C)c2n1 [RO5083957-000]
- potency estimated from few doses [18]: 853 nM
- potency estimated from few doses [19]: 958 nM
- potency estimated from few doses [20]: 1740 nM
- potency estimated from few doses [21]: 1750 nM
- potency estimated from few doses [22]: 618 nM
- potency estimated from few doses [23]: 1640 nM
- potency estimated from few doses [24]: 843 nM
- potency estimated from few doses [25]: 1800 nM

Structure (SMILES): Cc1cccc(-c2cc(Nc3ccncc3)c3ccccc3n2)n1 [GSK223675A]
- potency estimated from few doses [18]: 21.7 nM
- potency estimated from few doses [26]: 293 nM
- potency estimated from few doses [27]: 590 nM

Structure (SMILES): Clc1cccc(-c2nc(Nc3ccncc3)c3ccccc3n2)c1 [GW873004X]
- potency estimated from few doses [18]: 843 nM
- potency estimated from few doses [28]: 2180 nM
- potency estimated from few doses [29]: 937 nM
- potency estimated from few doses [30]: 222 nM
- potency estimated from few doses [31]: 106 nM
- potency estimated from few doses [32]: 1400 nM
